The nature of assay [1]: qHTS assay to identify small molecule agonists of the RXR signaling pathway - cell viability counter screen (AID 1159529).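 Further: HEK 293T cells carrying an RXR-alpha UAS beta-lactamase reporter; series mostly up to about 77 µM; nearly all actives have a fitted effect of over 50% in size.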 In outline: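 In this parallel viability measure, GeneBLAzer RXR-alpha HEK 293T cells (2% charcoal-stripped FBS) were given a 5 hr preincubation, treated with compounds 16 hr at 37 C, and read by CellTiter-Glo luminescence.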
In general terms: qHTS replaces the single test concentration by a dilution series.

The nature of assay [2]: qHTS assay to identify small molecule antagonists of the retinoid acid receptor (RAR) signaling pathway - cell viability counter screen (AID 1159551). Further: nearly all actives have a fitted effect of over 35% in size. In outline: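 C3RL4 RARE-luciferase line; cpds + retinol 1 uM final, 6 h, 37 C/5% CO2; CellTiter-Glo ATP luminescence, 30 min RT.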
The nature of assay [3]: qHTS assay to identify small molecule agonists of the retinoic acid receptor (RAR) signaling pathway (AID 1159553). In outline: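 RARE-luc C3RL4 cells; overnight attachment 37 C/5% CO2; compound (DMSO) 6 hr; luciferase reagent, 30 min RT; luminescence read-out.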
Assay [4] is described as follows: qHTS assay to identify small molecule antagonists of the estrogen related receptor (ERR) signaling pathway - cell viability counter screen (AID 1224818). Further: series mostly up to about 46 µM. In outline:
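Fluorescence from CellTiter-Fluor, read 30 min after reagent addition at 37 C, measured viability of ERR cells exposed to compounds for 17.5 h. Cells had settled 6 h before dosing.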

Assay [5] is described as follows: qHTS assay to identify small molecule agonists of the estrogen related receptor (ERR) signaling pathway (AID 1224820). In outline: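 After 6 h plating (2,000 cells/well) and 18 h compound treatment at 37 C, ERR cells were lysed with One-Glo and luminescence read after 30 min at room temperature.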
The test system of assay [6] is estrogen-related receptor alpha (ERRalpha) with PGC-1alpha coactivator, human. Kind of assay: qHTS assay to identify small molecule antagonists of the estrogen related receptor signaling pathway with the pleiotropic PPARgamma coactivator (PGC) (AID 1224821; calls by dose curve;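 further: series mostly up to about 46 µM; lower luminescence signal means antagonism of PGC/ERR signalling; nearly all actives have a fitted effect of over 50% in size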). In outline:
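Luminescence from One-Glo luciferase reagent (30 min, room temperature) measured after 18 h compound treatment at 37 °C. Cells carry the PGC/ERR reporter and were seeded 6 h prior to dosing.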

Assay [7] is described as follows: qHTS assay to identify small molecule antagonists of the estrogen related receptor signaling pathway with the pleiotropic PPARgamma coactivator (PGC) cell viability counter screen (AID 1224822; further: series mostly up to about 46 µM). In outline:
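Fluorescence read-out of CellTiter-Fluor after 30 min at 37 C; PGC/ERR cells, 2,000 per well, had been exposed to DMSO-dissolved compounds for 17.5 h following a 6 h pre-incubation.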

A short description of assay [8]: qHTS assay to identify small molecule agonists of the estrogen related receptor signaling pathway with the pleiotropic PPARgamma coactivator (PGC) (AID 1224823). In outline:
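Luminescence from One-Glo reagent (30 min, room temperature) was read after 18 h compound treatment at 37 C of PGC/ERR cells plated 6 h beforehand; compounds delivered in DMSO by pin tool.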

Assay [9] in a line: qHTS assay to identify small molecule antagonists of the estrogen related receptor (ERR) signaling pathway from Tox21 library - cell viability counter screen (AID 1224834). Further: nearly all actives have a fitted effect of over 30% in size. In outline:
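Multiplexed viability counter screen in ERR cells: 17.5 h compound exposure at 37 C, CellTiter-Fluor added, 30 min at 37 C/5% CO2, fluorescence read.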

For assay [10], the target named is Luciferin 4-monooxygenase (Photinus pyralis) (UniProt P08659). Kind of assay: qHTS assay to identify small molecule inhibitors of firefly luciferase (AID 1224835). Further: series mostly up to about 120 µM; nearly all actives have a fitted effect of over 25% in size. In outline: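 Quantitative HTS format; KM concentrations of both substrates. Purified P. pyralis FLuc activity quantified from luminescence images.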
Assay [11] can be described thus: qHTS assay to identify small molecule antagonists of the constitutive androstane receptor (CAR) signaling pathway - cell viability counter screen (AID 1224837). Further: nearly all actives have a fitted effect of over 45% in size. Further: potency means the concentration at half of the fitted maximal effect. In outline:
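Read-out: CellTiter-Fluor fluorescence after 23 hr at 37 C/5% CO2. Cells: HepG2 double-stable for hCAR and CYP2B6-2.2kb. Compounds tested at 15 concentrations in the presence of CITCO, final concentration 50 nM.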

Assay [12] deals with Nuclear receptor subfamily 1 group I member 3 (Homo sapiens) (UniProt Q14994). Kind of assay: qHTS assay to identify small molecule antagonists of the constitutive androstane receptor (CAR) signaling pathway (AID 1224838).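 Further: HepG2 cells stably expressing hCAR with CYP2B6 luciferase reporter stimulated by CITCO; nearly all actives have a fitted effect of over 40% in size.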 Further: potency means the concentration at half of the fitted maximal effect. In outline:
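Read-out: ONE-Glo luciferase luminescence after 30 min at room temperature. HepG2-CYP2B6-hCAR double-stable cells, compounds in 15-point titration plus 50 nM CITCO final, 24 h at 37 C/5% CO2.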

Assay [13] is described as follows: qHTS assay to identify small molecule antagonists of the estrogen related receptor signaling pathway with the pleiotropic PPARgamma coactivator (PGC) from Tox21 10K library - cell viability counter screen (AID 1224840; active means well fitted cell-killing curve with a large enough effect in the repeat runs, not every such curve was filed as active; further: nearly all actives have a fitted effect of over 40% in size). In outline: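 Fluorescence read-out of CellTiter-Fluor viability reagent, added after cells had been exposed to compound in DMSO for 17.5 h at 37 C; 30 min development at 37 C/5% CO2. Cells: PGC/ERR line, 2,000/well.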

Assay [14] can be described thus: qHTS assay to identify small molecule antagonists of the estrogen related receptor signaling pathway with the pleiotropic PPARgamma coactivator (PGC) from Tox21 10K library (AID 1224841; call rule not given here; further: series mostly up to about 92 µM; actives are mostly falling curves and most rising ones were filed inactive; nearly all actives have a fitted effect of over 50% in size). In outline: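 Luminescence read-out (One-Glo luciferase reagent, 30 min at room temperature) from PGC/ERR cells exposed to DMSO-dissolved test compounds for 18 h at 37 C; cells, 2,000 per well, had been preincubated 6 h before compound transfer.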

The nature of assay [15]: qHTS assay to identify small molecule agonists of the estrogen related receptor signaling pathway with the pleiotropic PPARgamma coactivator (PGC) from Tox21 10K library (AID 1224842). Further: nearly all actives have a fitted effect of over 15% in size. In outline: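 PGC/ERR reporter cells (NTP line) were seeded 2,000 per well, rested 6 h at 37 C/5% CO2, then pin-dosed with compounds in DMSO for 18 h at 37 C; luciferase read by One-Glo luminescence after 30 min at room temperature.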

The target of assay [16] is Thyrotropin receptor (Homo sapiens) (UniProt P16473). Kind of assay: qHTS assay to identify small molecule agonists of the thyroid stimulating hormone receptor (TSHR) signaling pathway (AID 1224843; calls by dose curve; further: nearly all actives have a fitted effect of over 45% in size; further: potency means the concentration at half of the fitted maximal effect). In outline: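 Compounds are titrated over 15 concentrations, in triplicate, onto TSHR-HEK293 cells seeded at 800/well. Plates sit 30 min at room temperature before cAMP-d2 and anti-cAMP cryptate are added; signal is read after a further hour.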

Assay [17] in a line: qHTS assay to identify small molecule antagonists of the retinoic acid receptor (RAR) signaling pathway (AID 1159552; further: nearly all actives have a fitted effect of over 50% in size). In outline:
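C3RL4 RARE-luc cells, overnight plating; retinol 1 uM final added right after compound; 6 hr 37 C; luciferase read at 30 min RT.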

A short description of assay [18]: qHTS assay to identify small molecule agonists of the constitutive androstane receptor (CAR) signaling pathway - cell viability counter screen (AID 1224836). Further: series mostly up to about 92 µM; nearly all actives have a fitted effect of over 45% in size. In outline:
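Using CellTiter-Fluor, viability of HepG2 cells harbouring hCAR and CYP2B6-2.2kb was measured following 23 h incubation with a 15-concentration compound series plus PK11195 (0.75 uM final).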

Assay [19] has as its target Nuclear receptor subfamily 1 group I member 3 (Homo sapiens) (UniProt Q14994). The assay is described as follows: qHTS assay to identify small molecule agonists of the constitutive androstane receptor (CAR) signaling pathway (AID 1224839).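 Further: HepG2 cells stably carrying human CAR and a CYP2B6 luciferase reporter; series mostly up to about 92 µM; nearly all actives have a fitted effect of over 15% in size.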 In outline: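 Double-stable HepG2 cells (hCAR, CYP2B6-2.2kb) seeded 4 h before compound addition. Exposure 24 h with 0.75 uM PK11195 final. Luciferase detected by ONE-Glo.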

Assay [20] is described as follows: qHTS assay to identify small molecule antagonists of the estrogen related receptor (ERR) signaling pathway (AID 1224819). In outline: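 Luminescence readout (One-Glo, 30 min, RT) of ERR cell line after 18 h compound exposure at 37 C; cells seeded 2,000/well, pre-incubated 6 h, compounds pinned from DMSO stocks.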

Inconclusive results are not listed. Values without a mark were called inactive. Active and inactive are the calls of the source. Unless noted, the call rests on the fitted dose curve; in most records, active means well fitted curve in the direction sought with a large enough effect in the repeat runs; inconclusive means weak or mixed curves; inactive means no such curve, though single readings can be large; an effect the other way counts as inactive or inconclusive.

Chain of Luciferin 4-monooxygenase (Photinus pyralis) (P08659 whole entry, looked up): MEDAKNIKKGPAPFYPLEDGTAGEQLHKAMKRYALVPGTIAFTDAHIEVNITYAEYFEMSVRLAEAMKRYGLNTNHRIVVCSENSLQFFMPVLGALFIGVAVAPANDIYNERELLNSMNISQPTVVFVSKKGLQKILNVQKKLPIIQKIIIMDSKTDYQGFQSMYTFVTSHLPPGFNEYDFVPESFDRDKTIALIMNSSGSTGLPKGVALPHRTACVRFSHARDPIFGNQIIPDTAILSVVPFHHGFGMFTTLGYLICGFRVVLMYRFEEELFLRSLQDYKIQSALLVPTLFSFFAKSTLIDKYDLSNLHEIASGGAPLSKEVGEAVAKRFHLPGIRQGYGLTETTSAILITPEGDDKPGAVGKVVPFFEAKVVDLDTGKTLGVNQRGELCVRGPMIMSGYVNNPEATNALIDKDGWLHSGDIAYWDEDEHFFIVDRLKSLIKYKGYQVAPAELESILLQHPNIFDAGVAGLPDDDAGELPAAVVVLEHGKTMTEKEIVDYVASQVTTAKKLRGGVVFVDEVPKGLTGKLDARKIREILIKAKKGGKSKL
Chain of Thyrotropin receptor (Homo sapiens) (P16473 whole entry, looked up): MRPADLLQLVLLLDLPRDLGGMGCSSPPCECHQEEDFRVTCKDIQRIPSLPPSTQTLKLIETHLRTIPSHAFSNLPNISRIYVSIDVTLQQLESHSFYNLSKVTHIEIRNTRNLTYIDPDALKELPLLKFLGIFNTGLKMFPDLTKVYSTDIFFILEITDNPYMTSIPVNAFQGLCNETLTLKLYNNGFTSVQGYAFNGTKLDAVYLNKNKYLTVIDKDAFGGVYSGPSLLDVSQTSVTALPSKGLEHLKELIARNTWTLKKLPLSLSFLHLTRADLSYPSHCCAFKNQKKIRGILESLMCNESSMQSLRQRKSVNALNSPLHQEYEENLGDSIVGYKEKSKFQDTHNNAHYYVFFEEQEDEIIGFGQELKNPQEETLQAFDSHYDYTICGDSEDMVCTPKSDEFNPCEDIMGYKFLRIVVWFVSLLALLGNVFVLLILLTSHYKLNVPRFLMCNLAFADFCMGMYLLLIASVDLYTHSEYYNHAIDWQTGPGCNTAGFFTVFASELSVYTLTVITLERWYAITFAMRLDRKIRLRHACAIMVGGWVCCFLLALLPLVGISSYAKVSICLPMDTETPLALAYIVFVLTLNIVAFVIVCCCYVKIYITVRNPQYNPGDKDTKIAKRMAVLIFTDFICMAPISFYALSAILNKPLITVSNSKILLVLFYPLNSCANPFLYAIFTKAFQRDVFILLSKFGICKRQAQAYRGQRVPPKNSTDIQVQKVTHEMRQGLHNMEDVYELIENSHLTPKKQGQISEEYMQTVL
Chain of Nuclear receptor subfamily 1 group I member 3 (Homo sapiens) (Q14994 whole entry, looked up): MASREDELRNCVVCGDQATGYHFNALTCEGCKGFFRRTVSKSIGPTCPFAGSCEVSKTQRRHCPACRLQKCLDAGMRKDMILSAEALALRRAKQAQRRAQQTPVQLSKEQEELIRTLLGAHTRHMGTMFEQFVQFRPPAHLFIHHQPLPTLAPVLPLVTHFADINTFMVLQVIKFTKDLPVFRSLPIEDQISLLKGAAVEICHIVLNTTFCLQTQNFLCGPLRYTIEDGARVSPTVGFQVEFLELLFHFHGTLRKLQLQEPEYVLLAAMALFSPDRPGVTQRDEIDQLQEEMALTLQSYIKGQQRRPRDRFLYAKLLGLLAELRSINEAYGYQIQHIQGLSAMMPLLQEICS

Regarding `CN(C(=O)CCCOc1ccc2[nH]c(=O)ccc2c1)C1CCCCC1`, the Potency entry in assay [1], in [2], in assay [3], in assay [9], in assay [10] and in [11] was “inactive” throughout. Moreover, the Potency entry in assay [12], in assay [13], in [14] and in assay [15] was “inactive” each time. The outcome in [4], in assay [5], in [6], in assay [7] and in assay [8] was inactive. Besides, the Potency in assay [16] is 0.335 µM (active).
On to `COc1ccc(C(C)=O)cc1`, for which the Potency entry in assay [1], in assay [2], in [17], in [3], in assay [10] and in assay [18] was “inactive” each time. Besides, the Potency entry in assay [11], in assay [12], in assay [19] and in assay [13] was “inactive” throughout.
On to `CN1CCC(=C2c3ccccc3C=Cc3ccccc32)CC1`, for which the Potency entry in assay [1], in assay [2], in assay [3], in [9], in [10] and in assay [18] was “inactive” throughout. Further, the Potency result in [11], in assay [12], in assay [19], in [13], in assay [14] and in [15] was “inactive” in each case. Also, the Potency result in [16] was “inactive”. Moreover, the call in assay [4], in assay [20], in assay [5], in [6] and in assay [8] was inactive.
With `CC(C)NCC(O)c1cc(O)cc(O)c1` (centres undefined), the Potency result in assay [1], in assay [2], in assay [3], in assay [10], in assay [18] and in [11] was “inactive” throughout. For the same compound, the Potency entry in [12] and in assay [15] was “inactive” throughout. Also, the compound was classed as inactive in assay [4], in assay [20], in assay [5], in assay [6], in assay [7] and in assay [8]. Also, the Potency in assay [16] is 10.6 µM (active).
For the compound `CC(=O)NCCCS(=O)(=O)O`, the Potency result in assay [1], in assay [2], in [17], in assay [9], in assay [10] and in assay [12] was “inactive” each time. Further, the Potency result in [19] and in assay [13] was “inactive” in each case.
In the case of `O=C(O)[C@@H]1[C@H]2C[C@H]3c4[nH]c5ccccc5c4CCN3C[C@@H]2CC[C@@H]1O`, the Potency entry in [1], in [2], in assay [3], in assay [9], in assay [10] and in assay [18] was “inactive” in each case. Moreover, the Potency entry in assay [11], in assay [12], in assay [19], in assay [13], in assay [14] and in assay [15] was “inactive” throughout.
In the case of `CC(=O)/C=C/C1C(C)=CCCC1(C)C` (centres undefined), the Potency entry in assay [1], in [2], in [17], in [3], in assay [9] and in assay [10] was “inactive” in each case. Also, the Potency entry in assay [11] and in [13] was “inactive” in each case.
As for `CC(O)C1CCCCC1` (centres undefined), the Potency entry in [1], in [2], in assay [17], in [3], in assay [10] and in [18] was “inactive” in each case. Further, the Potency entry in assay [11], in assay [12], in assay [19], in [13], in assay [14] and in [15] was “inactive” throughout. Also, the Potency result in [16] was “inactive”.
Regarding `O=[N+]([O-])c1cc[n+]([O-])cc1`, the Potency entry in assay [1], in [2], in assay [17], in [3], in assay [9] and in assay [10] was “inactive” throughout. In addition, the Potency entry in assay [19] is “inactive”. Besides, the values for the Potency in [11] and in assay [12] were 30.6 µM (active) and 43.3 µM (active), respectively.

The record behind these values is PubChem BioAssay (Tox21).
